Source: PubChem BioAssay (NCATS)
Inconclusive results are not listed. The source made the active and inactive calls. Calls come from the whole dose curve; as a rule, active = well fitted inhibition curve with a large enough effect; inconclusive = small, poorly fitted or top-dose-only effect; inactive = no such curve, though single readings can be large or run the other way.

Test: qHTS to identify inhibitors of the type 1 interferon - major histocompatibility complex class I in skeletal muscle: primary screen against the NCATS Mechanism Interrogation Plate v5.0 (MIPE) Libary (AID 1347411); note: nearly all actives have a fitted effect of over 65% in size;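 for activity change, negative = inhibition: plate controls were vehicle for no effect and reference inhibitor for full effect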
Details: iHSKM cells + IFN-b, HiBiT-tagged MHC-I luminescence, 24 h; series mostly up to 45.8 µM; activity change, negative = inhibition: at the top concentration
Outline: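 Immortalized human C25cl48 myoblasts with HiBit knocked into endogenous HLA-B*08:01 were stimulated with 4.0 ng/ml IFN-beta and exposed to compounds (11-point 1:3 titration, top 46 uM final) for 24 hrs at 37 C; HiBiT lytic luminescence measured.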
Potency is the fitted concentration of half-maximal effect.

SMILES	activity change, negative = inhibition	Potency
NC(=O)[C@@H](CCC(F)(F)F)N(Cc1ccc(-c2ncon2)cc1F)S(=O)(=O)c1ccc(Cl)cc1	-19.8% (inactive)	–
COc1ccc(-c2coc3cc(O)cc(O)c3c2=O)cc1	–	16.5 µM (active)
N#Cc1ccc(NC(=O)Nc2ccccc2Br)c2n[nH]nc12	-21.6% (inactive)	–
CC#CCn1c(N2CCC[C@@H](N)C2)nc2c1c(=O)n(Cc1nc(C)c3ccccc3n1)c(=O)n2C	-2.87% (inactive)	–
CCNc1cc(NC2CCC(O)CC2)nc(Nc2ccc3c(ccn3Cc3ccccc3)c2)n1 (stereo not given)	-5.26% (inactive)	–
COc1cc(N2CCC(N3CCN(C)CC3)CC2)ccc1Nc1ncnc(Nc2ccccc2S(=O)(=O)C(C)C)n1	–	4.15 µM (active)
O=C(NC1CCOCC1)c1ccc(-c2cc(-c3cn[nH]c3-c3ccccn3)ccn2)cc1	-2.57% (inactive)	–
C[C@H](NC(=O)C(=O)Nc1ccccc1C(C)(C)C)C(=O)N[C@@H](CC(=O)O)C(=O)COc1c(F)c(F)cc(F)c1F	–	13.1 µM (active)
Cc1ccc(C(C)(O)c2nc3ccccc3s2)c(C)c1 (stereo not given)	-14.8% (inactive)	–
CN1CCN(CCOc2cc(OC3CCOCC3)c3c(Nc4c(Cl)ccc5c4OCO5)ncnc3c2)CC1	–	29.4 µM (active)
O=C(O)c1ccccc1C(=O)Nc1ccc(-c2ccccc2)cc1	–	29.4 µM (active)
O=C(NCc1ccncc1)C12C[C@H]3C[C@@H](C1)CC(c1ccc(Cl)cc1)(C3)C2	-9.19% (inactive)	–
O=C(NOCC(O)CO)c1cc(Br)c(F)c(F)c1Nc1ccc(I)cc1F (stereo not given)	-32.2% (inactive)	–
O=C(Nc1cc(Cl)cc2c1[nH]c1cnccc12)c1cccnc1	-53.1% [at 15.5 µM] (inactive)	–
CC(=O)Nc1ccc([C@H](C)C(=O)Nc2ncc(C(C)C)s2)cc1	–	5.87 µM (active)
